PINK1 modulator – A Quantitative High throughput Screen to Identify Chemical Modulators of PINK1 Expression; PINK1 immunofluorescence, high-content cytometry, 24 h; actives 0.2% (n = 410,000); Potency, µM (highest dose often 76.6 µM), for inactives: at the highest dose activation (PINK1 increase), hits mostly activators; active = well fitted activation curve with a large enough effect; inconclusive = small, poorly fitted or top-dose-only effect; cell line not stated here; also: potency is read from the fitted curve at half-maximal effect; % of control where 0% means no effect; nearly all actives have a fitted effect of over 65% in size
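A stable cell line was treated with compounds at 5 concentrations for 24 hours, with CCCP as control. PINK1 levels and mitochondrial localization were measured by immunofluorescence with mitochondrial, cell and nuclear markers after fixation, read by laser-scanning cytometry.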
IDH1 R132H inh – qHTS for Inhibitors of mutant isocitrate dehydrogenase 1 (IDH1): qHTS; Isocitrate dehydrogenase [NADP] cytoplasmic (Homo sapiens), O75874; IDH1-R132H enzyme, NADPH consumption, diaphorase/resazurin fluorescence; Potency, µM (doses to about 76.6 µM), without a hit: at the top dose activity change, negative = inhibition, usual class: inhibitors; actives 0.093% (n = 390,000); also: potency is read from the fitted curve at half-maximal effect; % is scaled to controls: 0 for no effect and ±100 for the full control effect; nearly all actives have a fitted effect of over 65% in size
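IDH1-R132H (0.5 ug/mL dispensed) in pH 7.5 Tris buffer was preincubated 30 min with compound, then given a substrate mix of 0.016 mM NADPH and 2 mM alpha-KG for 80 min at room temperature; remaining NADPH was read by diaphorase/resazurin fluorescence.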
LDHA inh – qHTS assay for inhibitors of human lactate dehydrogenase; L-lactate dehydrogenase A chain (Homo sapiens), P00338; actives 0.15% (n = 480,000); activity change, % (values are at about 110 or 230 µM); purified LDHA, NADH/diaphorase-resazurin fluorescence; active compounds read low; in the data active = activity change below about -30%; inconclusive = mostly about -25% to -30%;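 also: plate controls were DMSO wells for no effect and wells without enzyme for full effect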
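Human LDH5 at 2 nM final in Tris HCl pH 7.4 with 0.06 mM NADH and 0.2 mM pyruvate, reacted 5 minutes at room temperature. Remaining NADH coupled via diaphorase/resazurin; resorufin fluorescence read at 0 and 20 minutes, normalized to enzyme-free and DMSO wells.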
PTHR1 agonist – qHTS for PTHR1 Agonists: Primary Screen | Parathyroid hormone/parathyroid hormone-related peptide receptor (Homo sapiens), Q03431 | HEK293 GP2 PTHR1 cells, GloSensor cAMP luminescence, 1 h | Potency, µM (series often up to 115 µM), inactives show at the highest dose activation, actives largely listed as activators | actives 0.075% (n = 410,000) | AID 743266, 2014; also: potency is read from the fitted curve at half-maximal effect; nearly all actives have a fitted effect of over 55% in size
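HEK-293-derived GP2 cells expressing PTHR1 and a GloSensor cAMP reporter, 3,000/well, plated overnight, given luciferin plus IBMX (each 0.5 mM as added) for 1 h at 37 °C, then compound for 1 h at 37 °C. Luminescence was read after 15 min at room temperature.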
Vif-APOBEC3G blk – qHTS for Inhibitors of Vif-A3G Interactions: qHTS. DNA dC->dU-editing enzyme APOBEC-3G (Homo sapiens), Q9HC16. HeLa A3G-eYFP + Vif (tagged APOBEC3G with the HIV-1 protein that degrades it), YFP fluorescence, overnight. Potency, µM (highest dose often 46.1 µM), without a hit: top-dose activity, negative = active, actives largely listed as inhibitors. actives 0.076% (n = 410,000). AID 602310, 2012; also: potency is read from the fitted curve at half-maximal effect; % is scaled to controls: 0 for no effect and ±100 for the full control effect; nearly all actives have a fitted effect of over 60% in size
Target sequence (Q9HC16 whole entry, looked up): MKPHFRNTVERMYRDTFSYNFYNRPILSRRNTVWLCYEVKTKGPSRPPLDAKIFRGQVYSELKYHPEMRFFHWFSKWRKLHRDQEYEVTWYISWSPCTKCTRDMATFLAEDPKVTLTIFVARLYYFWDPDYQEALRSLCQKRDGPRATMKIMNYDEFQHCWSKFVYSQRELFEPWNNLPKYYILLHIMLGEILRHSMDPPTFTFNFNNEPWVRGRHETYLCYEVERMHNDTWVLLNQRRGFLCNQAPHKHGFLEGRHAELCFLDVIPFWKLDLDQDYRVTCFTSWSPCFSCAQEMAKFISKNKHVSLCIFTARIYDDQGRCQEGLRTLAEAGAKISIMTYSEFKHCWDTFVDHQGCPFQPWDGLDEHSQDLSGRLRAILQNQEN
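HeLa cells stably expressing Vif and C-terminally eYFP-tagged A3G, seeded overnight at 37 deg C, then exposed to compound by pintool overnight at 37 deg C. Rise in yellow fluorescence (Ex 488/Em 500-530, Acumen) marks blocked Vif-driven A3G degradation.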
Vif-APOBEC3F blk – qHTS for Inhibitors of Vif-A3F Interactions: qHTS. Potency, µM (titrated, usually from 46.1 µM), for inactives: at the top dose activity, negative = active. AID 602313, 2012. actives 0.2% (n = 390,000). HeLa A3F-eYFP + Vif (tagged APOBEC3F with the HIV-1 protein that degrades it), YFP fluorescence increase; also: potency is read from the fitted curve at half-maximal effect; % of control where 0% means no effect; nearly all actives have a fitted effect of over 65% in size
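Fluorescence increase (Ex 488/Em 500-530) after overnight compound treatment at 37 deg C flags inhibition of Vif-driven A3F-eYFP loss in stable HeLa A3F-eYFP/Vif cells seeded overnight beforehand.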
Numbers without * were called inactive; i = inactive; u = inconclusive; x = not tested or not shown; ! = repeats disagree; [ ] = another dose, or the depositor's remark. This is a sample that favours compounds with a hit; in the whole collection about 0.59% have one here. Unless noted, calls follow the shape of the dose curve; as a rule, active = well fitted curve in the direction sought with a large enough effect; inconclusive = small, poorly fitted or top-dose-only effect, or another doubt; inactive = no such curve, though single readings can be large; an effect the other way counts as inactive or inconclusive.

SMILES	PINK1 modulator	IDH1 R132H inh	LDHA inh	PTHR1 agonist	Vif-APOBEC3G blk	Vif-APOBEC3F blk
CN1CCN(CCOCCOc2ccc(Br)cc2Cl)CC1	0%	-8%	-38*	-20%	-2%	-3%
COc1ccc(C(=O)Nc2nc(-c3ccc(Br)s3)ns2)cc1	x	x	-30*	x	x	x
OCC(CO)(CO)NCC(O)CNC(CO)(CO)CO	x	x	-1	x	x	x
CCOC(=O)Cc1csc(NC(=O)c2sc3nc4c(C)cc(C)cc4cc3c2N)n1	14%[38.3 µM]	-6%	-21	i	u	25µM*
Clc1ccccc1Cn1c(/C=C/c2ccco2)nc2ccccc21	9%	3%	-2	-26%	10µM*	u
CCOC(=O)c1cnn(-c2ccc(C(=O)Nc3ccc(Br)cc3)cc2)c1N	x	x	2	x	x	x
O=C(Nc1ccc(F)c(F)c1)C1CCCN(C(=O)Cc2cccc3ccccc23)C1 (stereo not drawn)	x	x	4	x	x	x
Fc1ccc(NC(=S)NNc2ncc(C(F)(F)F)cc2Cl)c(F)c1	10µM*	4%	-1	-31%	-5%	4%
CCn1nc(C)c(C(=O)Nc2cc(Oc3ccc(Cl)cc3)cc([N+](=O)[O-])c2)c1C	10µM*	0%	-1	-9%[57.5 µM]	u	-1%
O=C(CNc1ccc(C(F)(F)F)cc1)Nc1cccc(S(=O)(=O)N2CCCCC2)c1	45µM*	2%	-1	-53%	-18%	-14%
CCOc1cc(/C=C(\CC(=O)O)c2nc3ccccc3s2)ccc1OC	1%	0%	-2	i	-2%	-8%
Nc1c(C(=O)N/N=C/c2ccc(F)cc2)oc2nc(-c3ccccc3)cc(-c3ccco3)c12	u	3%	-2	i	u	u
CC1CCCN(S(=O)(=O)NCc2ccnc(N3CCN(c4ccc(F)cc4)CC3)c2)C1 (stereo not drawn)	x	x	-2	x	x	x
[Cl][In]([Cl])[Cl]	-1%	x	-80*	x	1%	x
Cc1c(NC(=O)NC(=O)c2ccc(F)cc2)c(=O)n(-c2ccccc2)n1C	0%	0%	-7	-6%[57.5 µM]	0%	-15%
Cn1c(CN2CCCC2)nc2cc(NC(=O)c3ccccc3Cl)ccc21	x	x	5	x	x	x
COc1ccccc1N1CCN(C2CCN(S(=O)(=O)c3ccc(NC(C)=O)cc3)CC2)CC1	0%	-7%	-6	-3%	0%	-9%
O=C(CN1CCCC1c1nc2ccccc2s1)NC(=O)Nc1ccc2c(c1)OCCO2 (stereo not drawn)	x	x	5	x	x	x
CCC(=O)NC(=S)Nc1cccc(Cl)c1N1CCCC1	7%	-2%	-7	1%	1%	10µM*
Fc1ccc2nc3[nH]c4ccccc4c3nc2c1	3%	15%	-5	-16%	1.4µM*	u
CC(C)CNc1oc(-c2ccccc2F)nc1C#N	x	x	-36*	x	x	x
C[n+]1ccc(/C=C/c2c[nH]c3ccc(F)cc23)cc1	16µM*	5%	-3	i	8.9µM*	10µM*
CC(=O)NCCNC(=O)c1ccc2ccccc2n1	x	x	-31*	x	x	x
Cc1ccc(-n2sc3cc(F)ccc3c2=O)c(C)c1	u	-4%	-4	-55%	u	u
CS(=O)(=O)Oc1ccc2c(c1)O/C(=C\c1ccncc1)C2=O	x	x	-2	x	x	x
SMILES	PINK1 modulator	IDH1 R132H inh	LDHA inh	PTHR1 agonist	Vif-APOBEC3G blk	Vif-APOBEC3F blk
CC(=O)OC1C2CCC1C([N+]1(C)CCCCC1)CC2 (stereo not drawn)	3%	-6%	-34*	i	-4%	-9%
O=S(=O)(Nc1nc2ccccc2nc1Nc1ccc(F)cc1)c1cccs1	x	x	10	x	x	x
CC1CCN(S(=O)(=O)NCc2ccccc2Cn2cccn2)CC1	x	x	2	x	x	x
COc1ccc(C2=NN(c3nc(C(=O)O)cs3)C(O)(C(F)(F)F)C2)c(OC)c1 (stereo not drawn)	0%	-6%	-63*	-51%	0%	-8%
C=CCN1C(=O)c2cccc3c(N4CCCCC4)ccc(c23)C1=O	21%	4%	0	-11%	u	7.1µM*
O=C(NCc1ccco1)C(c1ccco1)N(Cc1cccs1)C(=O)Cn1nnc2ccccc21 (stereo not drawn)	0%	1%	-6	-6%	1%	-2%
CC(=O)c1ccc(OCCCN2CCCCC2)cc1	-3%	-5%	-32*	-1%[57.5 µM]	0%	5%
CN1CC=C2C(C#N)=C(N)C(C#N)(C#N)C(CCc3ccccc3)C2C1 (stereo not drawn)	u	41µM*	21	i	-14%	-13%
CN(C)CCCn1c(=O)c2[nH]cnc2n(C)c1=O	x	x	7	x	x	x
CCN1CC=C2C(C1)C(c1ccc(Cl)s1)C(C#N)=C(N)C2(C#N)C#N (stereo not drawn)	6.3µM*	u	11	-13%[57.5 µM]	-23%	u
O=S(=O)([N-]c1nc2ccccc2nc1-[n+]1ccccc1)c1ccccc1	u	6%	-3	-14%	1%	u
COC(=O)c1cc(COC(=O)Cc2coc3cc(C)c(C)cc23)oc1C	x	x	-1	x	x	x
O=C(COc1ccccc1/C=C1\SC(=S)NC1=O)Nc1ccc(F)cc1	32µM*	-8%	-10	-23%	-6%	u
O=C(c1cncc(Br)c1)n1ccccc1=NC1CCCCC1	x	x	4	x	x	x
C/C(=N/NC(N)=S)c1ccc(Br)s1	-1%	1%	-3	-16%	13%	11µM*
CCN(CC(=O)Nc1ccc(C(C)=O)cc1)CC(=O)Nc1ccc2c(c1)OCCO2	1%	-6%	-19	i	-2%	-4%
CC1=[N+](C)c2c(ccc3cccnc23)C1(C)C	13µM*	2%	5	-11%	u	u
CCc1ccc(C2C(C#N)=C(N)SC(N)=C2C#N)s1	5%	-8%	8	-38%	u	22µM*
CCN(CC)S(=O)(=O)c1ccc(Oc2ccc3ccccc3c2)nc1	x	x	1	x	x	x
